HT1080 IDH1KD tx: HT-1080 IDH1 knockdown cell toxicity (counter line); AID 686971; hit rate 2% among 360,000; Potency, µM (top dose mostly 46.1 µM), for inactives: at the highest dose activity, negative = toxicity, most hits filed as cytotoxic; HT-1080 IDH1 knockdown viability, ATP luminescence, 48 h;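 note: potency is the fitted concentration of half-maximal effect; 0% = DMSO wells and -100% = cell-free medium wells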
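Cytotoxicity counter-line: IDH1KD HT-1080, 48 h, CellTiter-Glo. Curves classed by r2, magnitude and activity.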
IL-1B inflam inh: inhibitors of inflammasome signaling (IL-1 beta secretion); THP-1 LPS/ATP IL-1B secretion, AlphaLISA, 16 h; active compounds read low; activity change, % at 57.5 µM; hit rate 4.7% among 360,000; in the data active = activity change below about -50%; inconclusive = mostly about -30% to -49%
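Secreted IL-1B measured by AlphaLISA bead assay after 16 h compound exposure of THP-1 cells; compounds (final up to 57.5 uM) added 1 h before LPS (250 ng/mL) and ATP (1.25 mM) stimulation; lower signal means less secretion.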
TDP1 cell CPT: growth inhibition of DT40 Tdp1-/-;hTDP1 cells with camptothecin (screen for TDP1 inhibitors) | Potency, µM (highest dose often 46.2 µM), for the others: at the highest dose activity change, negative = growth inhibition, most hits filed as inhibitors | AID 686979 | hit rate 12% among 420,000 | chicken DT40 Tdp1-/-;hTDP1 cells + 20 nM CPT, ATP luminescence, 48 h; note: potency is the fitted concentration of half-maximal effect; nearly all actives have a fitted effect of over 55% in size
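Cell growth measured by CellTiter-Glo luminescence after a minimum 48 h, 37 C compound exposure with 20 nM CPT in Tdp1-knockout DT40 cells stably expressing hTDP1, seeded 400/well; qHTS titration format.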
ELG1 DNA repair: inhibitors of ELG1-dependent DNA repair in HEK293T cells; HEK293T ELG1-luciferase reporter, luminescence, 16 h; DNA damage induced by 5-fluorouridine; Potency, µM (top dose mostly 46.1 µM), for inactives: top-dose activity change, negative = inhibition, hits mostly inhibitors; hit rate 2.3% among 330,000; note: potency is the fitted concentration of half-maximal effect; nearly all actives have a fitted effect of over 55% in size
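HEK293T cells expressing luciferase-tagged ELG1 (2,000/well) received 5-Fluorouridine plus compound or DMSO for 16 hr at 37 °C. Luciferase was read by ONE-Glo luminescence after 30 min at room temperature.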
HT1080-NT tox: kills 2HG-producing HT-1080-NT fibrosarcoma cells; HT-1080-NT fibrosarcoma viability, CellTiter-Glo ATP luminescence, 48 h; Potency, µM (top dose mostly 46.1 µM), inactives show at the highest dose activity, negative = less viability, hits mostly cytotoxic; hit rate 1.6% among 360,000;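 note: NT is the 2HG producing partner of a matched IDH1 knockdown line; potency is the fitted concentration of half-maximal effect; 0% = DMSO-treated cells and -100% = media-only wells without cells; nearly all actives have a fitted effect of over 55% in size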
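Viability of the 2HG-overproducing fibrosarcoma line after 48 hours of compound exposure at 37 degrees C was determined by luminescence with CellTiter-Glo, and concentration-effect curves were then fitted and categorized.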
TDP1 cell noCPT: qHTS for Inhibitors of human tyrosyl-DNA phosphodiesterase 1 (TDP1): qHTS in cells in absence of CPT; DT40 Tdp1-/- hTDP1 cells, no CPT, ATP luminescence, 48 h; Potency, µM (doses to about 46.2 µM), inactives show top-dose activity change, negative = growth inhibition, actives largely listed as inhibitors; hit rate 15% among 420,000; note: potency is the fitted concentration of half-maximal effect; nearly all actives have a fitted effect of over 55% in size
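Cells were dispensed at 400 per well, compounds added by pin tool, plates incubated ≥48 hr at 37 °C, then CellTiter-Glo added for 30 min at room temperature before luminescence reading. Line: DT40 Tdp1-/- complemented with hTDP1; camptothecin omitted.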
The depositor's hits bear a star; i = inactive; ? = inconclusive; / = no result given. This is a sample that favours compounds with a hit; in the whole collection about 19% have one here. Unless noted, calls come from the whole dose curve; as a rule, active = well fitted curve in the direction sought with a large enough effect; inconclusive = small, poorly fitted or top-dose-only effect, or another doubt; inactive = no such curve, though single readings can be large; an effect the other way counts as inactive or inconclusive. Unless noted, % is set by controls: 0 for no effect and ±100 for the full control effect.

SMILES | HT1080 IDH1KD tx | IL-1B inflam inh | TDP1 cell CPT | ELG1 DNA repair | HT1080-NT tox | TDP1 cell noCPT
Cc1cc(OCC(=O)OCC(=O)NC2CCCCCC2)ccc1Cl | 0.0% | 13.0 | -15.4% | 8.7% | 15.5% | ?
O=C(NCCc1csc2nc(-c3ccccc3F)nn12)c1ccccc1C(F)(F)F | / | / | 7.31µM* | / | / | 9.2µM*
COc1cccc(CNC(=O)CCCn2c(=O)c3cccn3c3ccc(F)cc32)c1OC | / | / | 11.6µM* | / | / | 8.2µM*
CCOC(=O)c1c(C)oc2nc(C)nc(NCc3ccccc3Cl)c12 | / | / | 16.4µM* | / | / | ?
Cc1cc(/C=C2\SC(=O)N(C)C2=O)c(C)n1-c1ccc(O)cc1 | -5.3% | 5.7 | ? | ? | 2.5% | 20.6µM*
Cc1sc2ncn(CC(=O)Nc3ccc(C(F)(F)F)cc3)c(=O)c2c1S(=O)(=O)N1CCN(C)CC1 | / | / | ? | / | / | 1.3µM*
O=C1S/C(=C\c2ccc(N3CCOCC3)o2)C(=O)N1c1ccccc1 | ? | -104.2* | 1.64µM* | ? | ? | 8.2µM*
Clc1ccc(CN2CCN(c3ccccc3)CC2)cn1 | 1.6% | 10.3 | 5.1% | -8.0% | 10.3% | 9.7%
N#C/C(=C\c1cccn1S(=O)(=O)c1cccc([N+](=O)[O-])c1)S(=O)(=O)c1ccc(F)cc1 | 2.3% | 37.7 | ? | / | -12.1% | ?
CCOC(=O)c1sc(NC(=O)C2c3ccccc3Oc3ccccc32)c(C#N)c1C | / | / | 11.6µM* | / | / | 16.4µM*
COc1ccc(C2/C=C\CN(S(=O)(=O)c3ccc(-c4ccccc4)cc3)CC(=O)N2Cc2ccc(F)cc2)cc1 (stereo not drawn) | 11.6% | 15.2 | ? | 0.0% | 10.9% | ?
COc1ccc(C(=O)OC(C)C(=O)NC2CCCc3ccccc32)cc1OC (stereo not drawn) | -1.0% | -51.5* | -29.7% | ? | 4.2% | -16.0%
CCOC(=O)c1c(C)sc2c1N(C(C)=O)c1cc(Cl)ccc1S2 | -27.9% | -14.7 | ? | -16.4% | -20.2% | 16.4µM*
CC(C)(C)c1ccc(C(=O)Nc2ccc(C(=O)OCc3cc(=O)n4ccsc4n3)cc2)cc1 | / | / | 20.6µM* | / | / | 20.6µM*
CC(C)(C)c1ccc(COc2ccsc2C(=O)O)cc1 | 12.8% | 23.2 | 0.6% | ? | 24.2% | -0.1%
COC(=O)[C@@]1(Cc2ccc(F)cc2)[C@@H]2[C@@H](CC(=O)[C@H]2CC(=O)C(=O)N(C)C)CN1C(=O)c1ccccc1 | 4.1% | -19.1 | ? | 11.1% | 5.7% | ?
Cc1[nH]c2ccc(C(=O)N3CCN(c4cccc(Cl)c4)CC3)cc2c1C | 7.31µM* | 0.0 | 6.51µM* | 2.6% | ? | 6.51µM*
CCN(CC)CC(O)CNc1ccnc2c(Cl)ccc(Cl)c12 (stereo not drawn) | -17.6% | -66.0* | 5.6% | / | 0.5% | -6.2%
CCCCc1nnc2c(N(C)S(=O)(=O)c3ccc(C)cc3)nc3ccccc3n12 | 11.3% | 21.6 | -27.3% | 15.7% | -3.1% | ?
COc1cc(C(=O)N2CCC2(C)C(=O)NC(C)C)cc(OC)c1OC (stereo not drawn) | 22.0% | 5.2 | 0.8% | / | ? | 3.2%
CCc1c(N)nc(N)nc1Nc1ccccc1Cl | -18.5% | 17.9 | 18.4µM* | / | ? | 20.6µM*
C#CCCOC(=O)N1C2=NC(C(=O)OC)=C(C(=O)OC)[C@@H]3N(Cc4ccccc4)c4ccccc4[C@]23C[C@H]1C(=O)OC | ? | -29.8 | 16.4µM* | -4.3% | -7.6% | ?
O=C(Nc1ccccc1C(=O)O)c1ccc(NC(=O)C2CCCCC2)cc1 | -22.4% | i | ? | 1.8% | -14.1% | ?
COc1cc(C(=O)N2CCCC(c3cc(C(=O)NCc4ccccc4)no3)C2)cc(OC)c1C (stereo not drawn) | 0.0% | -26.4 | ? | / | 2.6% | ?
CC(C)(C)c1ccc(OCCCC(=O)NNC(=O)c2ccccc2O)cc1 | ? | 55.2 | ? | 1.6% | ? | 18.4µM*
SMILES | HT1080 IDH1KD tx | IL-1B inflam inh | TDP1 cell CPT | ELG1 DNA repair | HT1080-NT tox | TDP1 cell noCPT
COc1ccc(C(C(=O)NC(C)(C)C)N(C(=O)CCC(=O)Nc2cc(C)on2)c2cccc(F)c2)cc1 (stereo not drawn) | -3.6% | -8.8 | 0.1% | 1.1% | -11.9% | ?
CSc1ccc(S(=O)(=O)NCC(=O)OC2CCOC2=O)cc1[N+](=O)[O-] (stereo not drawn) | 6.1% | -68.5* | 1.0% | 5.7% | 3.5% | 5.6%
CC(=O)NCCc1nc2cc(NS(=O)(=O)c3ccccc3)ccc2n1C | 25.7% | -10.0 | 5.9% | -0.1% | 16.6% | 5.5%
C=CC[C@H](CC(=O)N(CCO)Cc1ccccc1)C(=O)N[C@H](COC(=O)[C@H](CC=C)CC(=O)OC(C)(C)C)Cc1c[nH]c2ccccc12 | ? | -60.5* | ? | 20.6µM* | ? | ?
CC1(C(=O)NS(=O)(=O)c2ccc(Br)cc2)CCN1C(=O)C1CCCCC1 (stereo not drawn) | 11.9% | 43.9 | -15.0% | / | 22.2% | -14.7%
Cc1cc(C)cc(Cn2cc(CN3CC(N4CCSCC4)CS3(=O)=O)nn2)c1 (stereo not drawn) | 2.7% | -19.8 | -10.5% | / | -8.2% | -23.1%
Cc1ccccc1NC(=O)C1CCN(c2cc(-c3ccccc3)nc3ncnn23)CC1 | -19.6% | ? | 14.6µM* | 14.6µM* | -22.5% | 20.6µM*
C=C1CC[C@@H]2[C@](C)(CO)[C@H](O)CC[C@@]2(C)[C@@H]1C/C=C1/C(=O)OC[C@H]1O | / | / | 2.99µM* | / | / | 2.66µM*
COc1cc(-c2cnc3c(NC=O)cc(-c4ccc(C)cc4)cn23)cc(OC)c1OC | ? | 111.8 | 0.164µM* | / | ? | 0.103µM*
CCc1cc(C(=O)N2CCN(c3ccccc3OC)CC2)sc1C | ? | -13.5 | ? | ? | ? | 16.4µM*
C=Cn1cc[n+](CC(=O)c2cccs2)c1 | -9.7% | 5.2 | 10.4% | 7.2% | -0.6% | -13.5%
CCN(CC(=O)Nc1ccc(NC(C)=O)cc1)C(=O)/C=C/c1ccc(S(=O)(=O)N2CCCCCC2)cc1 | ? | -4.7 | ? | -3.3% | -15.2% | ?
COc1ccc(NC(=O)C2(C)CCN2Cc2csc3ccccc23)cc1OC (stereo not drawn) | ? | -15.1 | 14.6µM* | / | -22.8% | 14.6µM*
CC(C)N1C(=O)c2ccccc2NC(=O)C1C(=O)NCc1ccccc1 (stereo not drawn) | 15.8% | 19.3 | -1.2% | / | 12.5% | 7.2%
COc1ccc(-c2noc(N3CCC(C(=O)NCc4ccccc4Cl)CC3)n2)cc1 | -11.9% | -2.0 | 16.4µM* | ? | -9.3% | 25.9µM*
COc1cccc(C(C(=O)NC2CCCCC2)N(C(=O)c2ccco2)c2ccccc2OC)c1 (stereo not drawn) | -14.0% | 3.7 | ? | 0.4% | -8.8% | 11.6µM*

Screens deposited in PubChem by National Center for Advancing Translational Sciences (NCATS).
